High-throughput results deposited in PubChem by National Center for Advancing Translational Sciences (NCATS).
This excerpt belongs to a sample that is enriched for hits.
Pf Dd2 growth – blocks in vitro growth of P. falciparum Dd2. P. falciparum Dd2 growth, SYBR Green, 72 h. Potency, µM (top dose mostly 28.9 µM), inactives show at the highest dose activity, negative = inhibition, hits mostly inhibitors. actives 4.3% (n = 120,000); active = well fitted inhibition curve with a large enough effect;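 note: plate controls were DMSO vehicle for no effect and reference drug for full effect; nearly all actives have a fitted effect of over 65% in size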
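Infected erythrocytes (Dd2, 0.3% parasitemia, 2.5% hematocrit final) are added to compound in RPMI-1640/Albumax II medium, grown 72 h at 37C in low oxygen, then lysed with saponin/Triton-X containing SYBR Green and read by fluorescence.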
Starred values were filed as active, the others as inactive; i = inactive; [ ] = another dose, or the depositor's remark. Potency is the fitted concentration of half-maximal effect.

SMILES	Pf Dd2 growth
Cc1ccc(NC(=O)c2c(C)oc3ncnc(N4CCCCC4)c23)cc1Cl	-5.8%
CCC(=O)NCC1c2cc(OC)c(OC)cc2CCN1C(=O)Nc1ccccc1 (stereo unspecified)	-5.3%
O=C(Cc1ccc(OC(F)(F)F)cc1)NCc1nnc2ccc(-c3ccc(F)cc3)nn12	i
c1ccc(-c2noc(-c3ccn4c(CN5CCN(c6ccccc6)CC5)nnc4c3)n2)cc1	-18.6%
CCOc1ccccc1CNC(=O)c1cccc2c1CCN2C(=O)CC	10µM*
CN1CCC(Oc2ccc(NC(=O)c3ccncc3)cn2)C1 (stereo unspecified)	2.3%
COc1cc(-c2nc(-c3c(C)noc3C)cc3cc(C)oc23)ccn1	11.2µM*
COc1cccc([C@@H]2CCN(Cc3ccc(NC(C)=O)cc3)C[C@H]2O)c1	-7.4%
CC(C)C[C@@H]1N[C@H](C(=O)NCCN(C)C)Cc2cn(Cc3ccncc3)c3cccc1c23	12.6µM*
Cc1cccc(O[C@H]2COCCN(Cc3nccn3C)C2)n1	11.2µM*
CCCOc1cc(C)c2c(c1C)C[C@H](C(C)C(=O)NCc1ccc(OC)cc1)CC2 (stereo partly specified)	10µM*
CN1CC(=O)N(C2CCCNCC2)Cc2c(NC3CCCCC3)ncnc21 (stereo unspecified)	-13.2%
COCCNC(=O)c1coc(COc2ccc3c(c2)C(c2ccc(C)cc2)N(C(=O)C2CC2)CC3)n1 (stereo unspecified)	i
CN(C)C(=O)C1CN(C(=O)c2ccccc2OC(F)(F)F)CC12CCOCC2 (stereo unspecified)	5.1%
CC(Cc1ccncc1)Nc1nccc(-c2cnn(-c3ccccc3)c2)n1 (stereo unspecified)	8.91µM*
O=C(c1ccccc1)N1CCc2nc(C3CC3)nc(-c3ccc(O)cc3)c2CC1	-2.3%
COc1ccc2[nH]c3c(c2c1)CCNC31CCN(C(=O)c2cn(C)cn2)CC1	i
Cc1nc(-c2ccccc2)n(CC(=O)Nc2ccc(F)c(Cl)c2)c(=O)c1CCO	8.91µM*
COC[C@@H]1CN(C(=O)c2c(C)noc2C)C[C@H]1c1ccncc1	34.3%
COC[C@H]1NC(=O)CC[C@H]1C(=O)Nc1cccc(OC)c1	-13.9%
COC(=O)c1sc2c(c1C)c(=O)n(-c1ccccc1)c(=O)n2CC(=O)Nc1cccc(C)c1	11.2µM*
Cc1cc(C)c(CNC(=O)c2nc(-c3ccccc3C#N)cc3c2ccn3C(C)C)c(=O)[nH]1	i
Cc1cc(Cn2cc3c4c(cccc42)[C@H](CC(C)C)N[C@H](C(=O)NC2CCC2)C3)no1	-24.2%[44.1 µM]
CCCC1(CO)CCCN(Cc2nnc(-c3cccnc3)o2)C1 (stereo unspecified)	-4.1%
CCCC1(CO)CCCN(C(=O)CCn2ccc(=O)[nH]c2=O)C1 (stereo unspecified)	-18.5%
SMILES	Pf Dd2 growth
COc1ccc(NC(=O)Cn2cc(S(=O)(=O)N3CCC(C)CC3)c3ccccc3c2=O)cc1Cl	-17.4%
Cc1ccc(CNC(=O)c2oc3ccc(S(=O)(=O)N4CCCC(C)C4)cc3c2C)cc1 (stereo unspecified)	10µM*
Oc1ccccc1CN1CCOC[C@H]1c1ncc(-c2ccccc2)[nH]1	-25.4%[44.1 µM]
O=C(Nc1ccc(Br)cc1F)N1CC=C(c2c[nH]c3ccccc23)CC1	0.8%
CCCNC(=O)N1CCCC(c2nc(-c3cccnc3)no2)CCNC(=O)CC1 (stereo unspecified)	9.7%
COc1ccc(C(=O)N[C@@H]2CCC[C@@H]2C(=O)NCCC(C)C)cc1	-9.6%
CN(C)[C@@H]1CN(C2CCCCC2)CC[C@@H]1CO	i
COc1ccc(C)cc1C(=O)N1CC(=O)N(c2cccc(Cl)c2)CC1C (stereo unspecified)	-21.7%
Cc1nc(C)c(C(=O)N2C[C@@H](Oc3cccnc3)C[C@H]2C(=O)NC2CC2)s1	11.9%
CCCn1c(C)cnc1CC1CCN(S(=O)(=O)c2ccc3c(c2)CCC3)C1 (stereo unspecified)	1µM*
CC(=O)N1Cc2ccccc2OC2(CCN(C(=O)c3ccnc(N)c3)CC2)C1	11.5%
COc1cc(Cl)ccc1C(=O)N1CCC(OC2CCN(C)CC2)CC1	i
CCCCn1c(CN(C)C(C)c2ccccc2OC)cnc1S(=O)(=O)CC (stereo unspecified)	8.91µM*
CC(C)(C)CC(=O)Nc1nc2c(s1)C[C@@H]1[C@](C)(CO)[C@H](O)CC[C@@]1(C)[C@@H]2CC(=O)NCc1ccco1	i
CC(=O)N1CCC(C(=O)N2CCC(N3CC(OCC4CC4)C34CCOCC4)CC2)CC1 (stereo unspecified)	8.6%
O=C(O)c1nn(CC2CC2)c2c1CN(C(=O)c1nccc3ccccc13)CC2	11.2%
COCCCNC(=O)c1[nH]c2cc(OC)ccc2c1Sc1ccc(C)cc1	25.0%
CCCOc1ccc(C(=O)N(Cc2ccco2)Cc2ccco2)cc1	24.2%
Oc1ccc(-c2nc(C3CC3)nc3c2CCN(Cc2ccccn2)CC3)cc1	i
COc1cccc(N2C(=O)NC(=NC3CCCCC3)C23CCN(C(=O)c2ccccc2)C3)c1 (stereo unspecified)	-27.8%
Cc1nc(CN2CC3(CCN(C)C3)c3cc(C(=O)NCc4ccccc4)ccc32)cs1 (stereo unspecified)	i
O=C(NCCN1CCCCC1)C1CCc2ncc(-c3ccsc3)n2C1 (stereo unspecified)	-14.8%
O=C(c1ccccn1)N1CCC2(CC1)NC(=O)N(Cc1ccccc1Cl)C2=O	13.7%
CCN1CC(c2ccccc2)CC2(CCN(C(=O)c3ccc(C)nc3)CC2)C1 (stereo unspecified)	-29.7%
CCC(c1cccs1)N1C(=O)[C@H]2CN(S(=O)(=O)c3ccc(C(C)C)cc3)C[C@H]2C1=O (stereo partly specified)	i
SMILES	Pf Dd2 growth
CCN(CCCNC(=O)c1cc2c(=O)[nH]c3ccc(C)cc3c2s1)Cc1ccccc1	7.94µM*
Cn1c(CNC(=O)CC2CCOCC2)nc2ccccc21	62.5%
CCCN1CCC(NC(=O)c2cc(COc3ccccc3)[nH]n2)CC1	2.3%
CC(C)Oc1ccc2c(NC(=O)c3cocn3)nn(CC(F)(F)F)c2c1	-15.7%
O=C(c1ccc(F)cc1)N1CCc2nc(C3CC3)nc(-c3ccc(O)cc3)c2CC1	i
Cc1ccc(CNC(=O)C2CCN(C(=O)c3ncn4c3COC(c3ccccc3)C4)CC2)cc1 (stereo unspecified)	-16.8%
COc1ccc(CCNC(=O)CCc2c(C)nc3cc(-c4cccc(F)c4)nn3c2C)cc1OC	-7.0%
COc1ccc(-c2cc(-c3cccnc3)c3cncn3c2)cn1	-0.9%[44.1 µM]
COc1ccc(Cl)cc1NC(=O)Cn1c(-c2ccc(F)cc2)nc(C)c(CCO)c1=O	14.1µM*
Cc1cccn2c(CC(=O)N3CCC4(CC3)c3nc[nH]c3CCN4C)cnc12	-11.0%
COc1ccc2[nH]c(C(=O)N3C[C@@H](Oc4ccccc4)C[C@H]3C(=O)N3CCOCC3)cc2c1	-16.3%
OC1(CN2CCC(CCn3cccn3)CC2)CCNC1 (stereo unspecified)	0.4%
COCCn1cnnc1C(C)Nc1nc(C(C)C)nc2c1cnn2C (stereo unspecified)	1.2%
Cc1ccccc1NC(=O)Nc1ccc2nc(N3CCN(C)CC3)cc(C)c2c1	2µM*
CCOC(=O)c1c(C)oc2nc(C)nc(Nc3cc(C)ccc3OC)c12	-8.8%
Cc1cc(C)n(CCC(=O)N[C@@H]2CN(c3ccncn3)C[C@H]2CN(C)C)n1	19.6%
Cc1nc(N2CCC(NC(=O)c3ccccc3Cl)CC2)cc(C(F)(F)F)n1	i
